The values below come from PubChem BioAssay (Tox21).

“And” between values parts separate entries of the source, which are not always exact repeats. Equal entries are not always repeated. Results filed as inconclusive are left out. A call without a number means that no potency is given here. The source holds several records for some structures; these can differ, active in one and inactive in another. The source made the active and inactive calls. The call rests on the fitted dose curve; in most records, active means well fitted activation curve with a large enough effect in the repeat runs; inconclusive means weak or mixed curves; inactive means flat fitted curve, though single readings scatter.
Potency means the concentration at half of the fitted maximal effect.

The experiment can be described thus: A CellTox Green Cytotoxicity Assay to monitor cytotoxicity in HEK293 cells - 32 hour (AID 1224881). Further: nearly all actives have a fitted effect of over 40% in size. The settings on record: CellTox Green fluorescence; series mostly up to 76.8 µM. From the text:
National Center for Advancing Translational Sciences [NCATS]
NIH Chemical Genomics Center [NCGC]
U.S. Environmental Protection Agency [EPA]
National Institutes of Environmental Health Sciences [NIEHS]
National Toxicology Program [NTP]
Cell-based models are critical for drug discovery. Determining the natural cytotoxic effects resulting from test compounds is an essential research activity. A CellTox Green Cytotoxicity Assay to monitor cytotoxicity in real time of continues cell culture during 40 hours of the compound treatment was used to screen Tox21 10K library compounds in Hek293 cells. CellTox Green Cytotoxicity Assay is a nonlytic, homogeneous, biofluorescent method to measure cytotoxicity in cell culture after experimental manipulation. The assay system uses a proprietary asymmetric cyanine dye that is excluded from viable cells but preferentially stains the dead cell's DNA. […] Viable cells produce no appreciable increases in fluorescence. Therefore, the fluorescence signal produced by the binding interaction with dead cell DNA is proportional to cytotoxicity.
The mixture of Hek293 cell suspension and reagents were dispensed at 600cells/6 ul/well in 1536-well tissue culture treated black solid bottom plates using a Multidrop dispenser. After the assay plates were incubated at a 37 C/5% CO2 incubator for 5 hours, 23 nL of compounds dissolved in DMSO, positive and negative controls was transferred to the assay plate by a pintool work station. The plates were incubated at 37 C for 40 hours. The fluorescence intensity were measured at 0h, 8h, 16h, 24h, 32h and 40h time points using ViewLux plate reader during compound treatment.
Consider `COP(=O)(OC)Oc1ccc([N+](=O)[O-])cc1`, for which the Potency entry is “inactive”.

`O=c1c2ccccc2c(=O)c2c1cc(Cl)c1[nH]c3c([nH]c12)c(Cl)cc1c(=O)c2ccccc2c(=O)c13`: the Potency result is “inactive”.

For the compound `CC#C[C@]1(O)CC[C@H]2[C@@H]3C[C@H](C)C4=CC(=O)CC[C@]4(C)[C@H]3CC[C@@]21C`, the Potency result was “inactive”.

In the case of `CCC[CH2][Sn]([CH2]CCC)([CH2]CCC)[O][Sn]([CH2]CCC)([CH2]CCC)[CH2]CCC`, the Potency was 0.339 µM (active).

For the compound `O.O.O.O.O.O.O=S(=O)([O-])[O-].[Ni+2]`, the Potency result is “inactive”.

`COP(=O)(OC)O/C(=C\Cl)c1cc(Cl)c(Cl)cc1Cl`: the Potency result was “inactive”.

For the compound `Clc1ccc(C(c2ccc(Cl)cc2)C(Cl)Cl)cc1`, the Potency is 49 µM (active).

Consider `COC(=O)c1ccccc1S(=O)(=O)NC(=O)Nc1nc(C)nc(OC)n1`, for which the Potency result was “inactive”.

Take `O=C(CCCCl)c1ccc(F)cc1`: the Potency entry is “inactive”.

For the compound `O=C(N[C@@H]1N=C(c2ccccc2F)c2cccc3c2N(CC3)C1=O)c1cc2ccccc2[nH]1`, the Potency was 6.01 µM (active).

As for `NC1CCC(CC2CCC(N)CC2)CC1` (stereo not given), the Potency result is “inactive”.

`CC(Cl)CCl` (stereo not given): the Potency entry was “inactive”.

As for `Brc1ccc(Oc2ccc(Br)cc2Br)c(Br)c1`, the Potency result was “inactive”.

On to `Oc1cc(Cl)cc(Cl)c1`, for which the Potency was 49.5 µM (active).

For the compound `CC(Cc1ccc(O)cc1)NCC(O)c1cc(O)cc(O)c1` (stereo not given), the Potency result was “inactive”.

Turning to `[Cl-].[Cl-].[Sn+2]`, the Potency result was “inactive”.

With `O=C(NC(=O)c1c(F)cccc1F)Nc1ccc(Oc2ccc(C(F)(F)F)cc2Cl)cc1F`, the Potency entry was “inactive”.

On to `Cc1cnc2c(C(=O)O)c(Cl)ccc2c1`, for which the Potency entry is “inactive”.

Regarding `CC1(C)C(C=C(Cl)Cl)C1C(=O)OC(C#N)c1ccc(F)c(Oc2ccccc2)c1` (stereo not given), the Potency entry is “inactive”.

Turning to `N#CCCl`, the Potency entry was “inactive”.

For `CC[N+]1(CC)CCC(OC(=O)C(O)(c2ccccc2)c2ccccc2)C1` (stereo not given), the Potency entry is “inactive”.

Consider `COC(=O)N(OC)c1ccccc1COc1ccn(-c2ccc(Cl)cc2)n1`, for which the Potency entry was “inactive”.

`CCCCN(CCCC)C(=S)S`: the Potency result is “inactive”.

On to `COP(=S)(NC(C)C)Oc1ccc(C)cc1[N+](=O)[O-]` (stereo not given), for which the Potency entry is “inactive”.

In the case of `C=CCBr`, the Potency result is “inactive”.

Turning to `CCCCCCCCCCCCCCn1cc[n+](C)c1`, the Potency was 34.7 µM (active) and 38.5 µM (active) and inactive.

Turning to `COc1ccc(Cc2nccc3cc(OC)c(OC)cc23)cc1OC`, the Potency entry was “inactive”.

In the case of `COc1cnc(OC)n2nc(NS(=O)(=O)c3c(OCC(F)F)cccc3C(F)(F)F)nc12`, the Potency entry was “inactive”.

On to `CC1CN1` (stereo not given), for which the Potency result was “inactive”.

Regarding `CCOP(=S)(OCC)SC(CCl)N1C(=O)c2ccccc2C1=O` (stereo not given), the Potency result was “inactive”.

Take `Cc1ccc([N+](=O)[O-])[c]2c1[O][Hg]2`: the Potency was 0.674 µM (active).

Consider `O=C(NC(=O)c1ccccc1Cl)Nc1ccc(OC(F)(F)F)cc1`, for which the Potency entry is “inactive”.

In the case of `CCCCCCC[CH2][Sn]([Cl])([Cl])[CH2]CCCCCCC`, the Potency result is “inactive”.

Consider `Clc1ccc(C2(Cn3cncn3)OCCO2)c(Cl)c1`, for which the Potency result is “inactive”.

As for `Nc1cc(Cl)ccc1Cl`, the Potency entry is “inactive”.

As for `CCOP(=O)(OCC)Oc1nc(Cl)c(Cl)cc1Cl`, the Potency result is “inactive”.

Consider `CC(=O)[O-].CC(=O)[O-].CC(=O)[O-].[Cr+3]`, for which the Potency result is “inactive”.

As for `O=P(Cl)(Cl)Cl`, the Potency entry is “inactive”.

Turning to `CCOP(=S)(NC(C)C)Oc1ccccc1C(=O)OC(C)C` (stereo not given), the Potency result is “inactive”.

On to `CN1[C@@H]2CC[C@H]1CC(O)C2` (stereo not given in full), for which the Potency entry is “inactive”.
